# Laboratory results taken from PubChem BioAssay (NCATS).
# Records with an inconclusive call do not appear. A call without a number means that no potency is given here. A number with no mark means an inactive call. Active and inactive are the calls of the source. Unless noted, calls follow the shape of the dose curve; as a rule, active = well fitted curve in the direction sought with a large enough effect; inconclusive = small, poorly fitted or top-dose-only effect, or another doubt; inactive = no such curve, though single readings can be large; an effect the other way counts as inactive or inconclusive.
# Experiments:
# [1] = target: ATP-dependent 6-phosphofructokinase (Trypanosoma brucei brucei) (UniProt O15648); test: qHTS Assay to Find Inhibitors of T. brucei phosphofructokinase: hit validation (AID 492961);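 also: luminescence reports ADP formed as PFK phosphorylates fructose-6-phosphate with ATP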
# In short: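 Reaction: 0.1 M triethanolamine pH 8.0, 5 mM MgCl2, F6P 0.5 mM, ATP 0.1 mM, PFK 1.25 nM, 45 min RT. Read-out: ADP-Glo luminescence. Analysis: concentration-response fits, classed by r2 and efficacy.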
# [2] = target: Ubiquitin carboxyl-terminal hydrolase 1 (Homo sapiens) (UniProt O94782); test: Inhibitors of USP1/UAF1: Pilot qHTS (AID 504865);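 also: rhodamine fluorescence freed from ubiquitin-rhodamine substrate followed over time; top concentration of the series differs between compounds; nearly all actives have a fitted effect of over 35% in size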
# In short: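 USP1/UAF1 complex (1nM) preincubated with compound 15 min at room temperature, then Ub-Rho substrate (150nM final) added. Fluorescence read kinetically at 480/540 nm, 6 reads every 60 seconds. Buffer: 50mM HEPES pH 7.8, 0.5mM EDTA, 0.1 mg/ml BSA, 1mM TCEP, 0.01% Tween-20.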
# [3] = target: Luciferin 4-monooxygenase (Photinus pyralis) (UniProt P08659); test: Biochemical firefly luciferase enzyme assay for NPC (AID 624030); also: potency is read from the fitted curve at half-maximal effect; nearly all actives have a fitted effect of over 70% in size
# In short: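 Counter-screen for direct inhibition of the luciferase enzyme by approved-drug library compounds, run at 10 nM enzyme in 50 mM Tris acetate (final). Luminescence was read within 5 min of enzyme-buffer addition and normalized to PTC124 versus DMSO (0%).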
# [4] = S16 Schwann cell viability assay (CellTiter-Glo assay) (AID 624031);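 also: native untransfected S16 rat Schwann cells; cellular ATP luminescence as a viability measure; nearly all actives have a fitted effect of over 70% in size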
# In short: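 Following overnight culture in 10% FBS DMEM, parental S16 rat Schwann cells are dosed for 24 h at 37 °C. Viability is read as CellTiter-Glo luminescence and expressed as % activity relative to DMSO (0%) and no-cell wells.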
# [5] = S16 Schwann cell PMP22 intronic element firefly luciferase assay (AID 624032); also: nearly all actives have a fitted effect of over 30% in size
# In short: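 Rat S16 Schwann cells stably carrying a PMP22 intronic element-driven Fluc reporter were seeded overnight, then exposed to compounds for 24 h at 37 °C. Luminescence was normalized to PTC124 (positive control) and DMSO (0% activity).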
# [6] = target: Cytochrome P450 2C9 (Homo sapiens) (UniProt P11712); test: Cytochrome P450 family 2 subfamily C member 9 (CYP2C9) small molecule antagonists: luciferase biochemical (cell-free) qHTS assay (AID 1645842; active = well fitted curve in the direction sought with a large enough effect in the repeat runs; an effect the other way counts as inactive or inconclusive; also: nearly all actives have a fitted effect of over 55% in size)
# In short: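 Luminescence, after 20 min with luciferin detection reagent, reflected CYP2C9 turnover during a 1 h NADPH-driven reaction at 37C. Enzyme-substrate mix contained 0.4% bovine serum albumin and was preincubated with compound 10 min at room temperature.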
# [7] = NCATS anti-infectives library activity on HEK293 viability as a counter-qHTS vs the C. elegans viability qHTS (AID 1745854);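 also: HEK293 cells exposed to compounds for 24 hr before the viability read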
# In short: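 Cytotoxicity in human HEK293 cells is measured by ATP-dependent CellTiter-Glo luminescence following a 24 hr incubation with titrated library compounds at 37C. Top final concentration is 41.7 uM.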
# [8] = qHTS profiling for inhibitors of Plasmodium falciparum proliferation (AID 504749); also: nearly all actives have a fitted effect of over 60% in size; details: P. falciparum in erythrocytes, SYBR Green DNA, 72 h, at 28.7 µM (top of the series)
# In short: (§1)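 P. falciparum-infected erythrocytes (0.3% parasitemia, 2.5% hematocrit final) were exposed to compounds for 72 h at 37 C in 5% CO2, then lysed with SYBR Green buffer overnight at room temperature; parasite DNA fluorescence was normalized to artemisinin and DMSO controls.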
# [9] = system: 3D7; test: as above; details: P. falciparum in erythrocytes, SYBR Green DNA, 72 h; series mostly up to 12.8 µM
# In short: as §1
# [10] = system: 7G8; test: as above; details: P. falciparum in erythrocytes, SYBR Green DNA, 72 h; series mostly up to 12.8 µM
# In short: as §1
# [11] = system: AA1029; test: as above; details: P. falciparum in erythrocytes, SYBR Green DNA, 72 h; series mostly up to 12.8 µM
# In short: as §1
# [12] = system: AS120; test: as above; details: P. falciparum in erythrocytes, SYBR Green DNA, 72 h; series mostly up to 12.8 µM
# In short: as §1
# [13] = system: ATS189; test: as above; details: P. falciparum in erythrocytes, SYBR Green DNA, 72 h; series mostly up to 12.8 µM
# In short: as §1
# [14] = system: C2A; test: as above; details: P. falciparum in erythrocytes, SYBR Green DNA, 72 h; series mostly up to 12.8 µM
# In short: as §1
# [15] = system: CP185; test: as above; details: P. falciparum in erythrocytes, SYBR Green DNA, 72 h; series mostly up to 12.8 µM
# In short: as §1
# [16] = system: CP191; test: as above; details: P. falciparum in erythrocytes, SYBR Green DNA, 72 h; series mostly up to 12.8 µM
# In short: as §1
# [17] = system: CP192; test: as above; details: P. falciparum in erythrocytes, SYBR Green DNA, 72 h; series mostly up to 12.8 µM
# In short: as §1
# [18] = system: CP194; test: as above; details: P. falciparum in erythrocytes, SYBR Green DNA, 72 h; series mostly up to 12.8 µM
# In short: as §1
# [19] = system: CP201; test: as above; details: P. falciparum in erythrocytes, SYBR Green DNA, 72 h; series mostly up to 12.8 µM
# In short: as §1
# [20] = system: CP203; test: as above; details: P. falciparum in erythrocytes, SYBR Green DNA, 72 h; series mostly up to 12.8 µM
# In short: as §1
# [21] = system: CP211; test: as above; details: P. falciparum in erythrocytes, SYBR Green DNA, 72 h; series mostly up to 12.8 µM
# In short: as §1
# [22] = system: CP215; test: as above; details: P. falciparum in erythrocytes, SYBR Green DNA, 72 h; series mostly up to 12.8 µM
# In short: as §1
# [23] = system: CP217; test: as above; details: P. falciparum in erythrocytes, SYBR Green DNA, 72 h; series mostly up to 12.8 µM
# In short: as §1
# [24] = system: CP237; test: as above; details: P. falciparum in erythrocytes, SYBR Green DNA, 72 h; series mostly up to 12.8 µM
# In short: as §1
# [25] = system: CP238; test: as above; details: P. falciparum in erythrocytes, SYBR Green DNA, 72 h; series mostly up to 12.8 µM
# In short: as §1
# [26] = system: CP247; test: as above; details: P. falciparum in erythrocytes, SYBR Green DNA, 72 h; series mostly up to 12.8 µM
# In short: as §1
# [27] = system: CP250; test: as above; details: P. falciparum in erythrocytes, SYBR Green DNA, 72 h; series mostly up to 12.8 µM
# In short: as §1
# [28] = system: CP252; test: as above; details: P. falciparum in erythrocytes, SYBR Green DNA, 72 h; series mostly up to 12.8 µM
# In short: as §1
# [29] = system: CP256; test: as above; details: P. falciparum in erythrocytes, SYBR Green DNA, 72 h; series mostly up to 12.8 µM
# In short: as §1
# [30] = system: CP260; test: as above; details: P. falciparum in erythrocytes, SYBR Green DNA, 72 h; series mostly up to 12.8 µM
# In short: as §1
# [31] = system: CP262; test: as above; details: P. falciparum in erythrocytes, SYBR Green DNA, 72 h; series mostly up to 12.8 µM
# In short: as §1
# [32] = system: CP265; test: as above; details: P. falciparum in erythrocytes, SYBR Green DNA, 72 h; series mostly up to 12.8 µM
# In short: as §1
# Sequence of ATP-dependent 6-phosphofructokinase (Trypanosoma brucei brucei) (O15648 whole entry, looked up): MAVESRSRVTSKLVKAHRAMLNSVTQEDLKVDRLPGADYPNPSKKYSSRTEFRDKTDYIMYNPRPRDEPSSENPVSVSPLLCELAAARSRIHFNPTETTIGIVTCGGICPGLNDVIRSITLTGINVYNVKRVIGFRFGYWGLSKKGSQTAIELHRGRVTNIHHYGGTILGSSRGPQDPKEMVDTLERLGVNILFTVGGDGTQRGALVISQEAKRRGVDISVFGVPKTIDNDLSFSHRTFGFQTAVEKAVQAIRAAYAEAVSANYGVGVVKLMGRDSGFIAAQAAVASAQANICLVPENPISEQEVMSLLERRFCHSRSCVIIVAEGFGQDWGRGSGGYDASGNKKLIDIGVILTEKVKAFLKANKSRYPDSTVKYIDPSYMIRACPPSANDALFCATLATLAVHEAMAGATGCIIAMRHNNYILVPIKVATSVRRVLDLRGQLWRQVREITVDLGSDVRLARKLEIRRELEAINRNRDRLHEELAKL
# Sequence of Cytochrome P450 2C9 (Homo sapiens) (P11712 whole entry, looked up): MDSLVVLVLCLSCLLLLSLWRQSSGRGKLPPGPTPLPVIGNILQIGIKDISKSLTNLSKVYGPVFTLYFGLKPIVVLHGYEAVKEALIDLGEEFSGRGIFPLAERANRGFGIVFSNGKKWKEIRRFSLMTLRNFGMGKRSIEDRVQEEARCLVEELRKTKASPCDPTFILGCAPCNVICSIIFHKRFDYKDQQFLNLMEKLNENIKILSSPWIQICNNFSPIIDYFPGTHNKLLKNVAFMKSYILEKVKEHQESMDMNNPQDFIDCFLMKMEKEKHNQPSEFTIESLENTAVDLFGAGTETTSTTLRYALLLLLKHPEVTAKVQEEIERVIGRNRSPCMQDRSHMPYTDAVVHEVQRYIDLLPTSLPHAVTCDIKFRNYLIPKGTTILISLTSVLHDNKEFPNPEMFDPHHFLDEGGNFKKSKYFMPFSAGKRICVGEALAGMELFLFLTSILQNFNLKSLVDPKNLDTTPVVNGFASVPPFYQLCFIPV
# Sequence of Ubiquitin carboxyl-terminal hydrolase 1 (Homo sapiens) (O94782 whole entry, looked up): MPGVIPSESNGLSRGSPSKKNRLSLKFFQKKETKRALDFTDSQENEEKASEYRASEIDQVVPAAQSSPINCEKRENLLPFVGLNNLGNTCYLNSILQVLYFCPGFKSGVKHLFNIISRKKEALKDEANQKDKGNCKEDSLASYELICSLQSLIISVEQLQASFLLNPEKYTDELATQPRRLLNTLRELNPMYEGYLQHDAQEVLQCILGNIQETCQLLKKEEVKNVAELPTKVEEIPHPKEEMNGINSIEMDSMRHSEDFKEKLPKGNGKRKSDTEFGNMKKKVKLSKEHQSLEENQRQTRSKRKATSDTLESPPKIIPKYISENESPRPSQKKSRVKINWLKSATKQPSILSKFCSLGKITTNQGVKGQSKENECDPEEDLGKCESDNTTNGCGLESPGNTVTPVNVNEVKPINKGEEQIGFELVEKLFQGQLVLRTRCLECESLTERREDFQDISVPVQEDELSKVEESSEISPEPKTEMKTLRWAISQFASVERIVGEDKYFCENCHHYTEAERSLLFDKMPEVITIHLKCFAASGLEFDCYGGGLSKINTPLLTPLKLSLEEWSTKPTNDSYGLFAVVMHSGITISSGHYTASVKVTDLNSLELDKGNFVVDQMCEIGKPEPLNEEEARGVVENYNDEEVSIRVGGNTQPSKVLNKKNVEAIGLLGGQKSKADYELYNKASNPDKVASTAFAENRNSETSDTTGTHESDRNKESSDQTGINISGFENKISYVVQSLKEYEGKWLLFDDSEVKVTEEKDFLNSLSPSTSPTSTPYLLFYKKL
# Sequence of Luciferin 4-monooxygenase (Photinus pyralis) (P08659 whole entry, looked up): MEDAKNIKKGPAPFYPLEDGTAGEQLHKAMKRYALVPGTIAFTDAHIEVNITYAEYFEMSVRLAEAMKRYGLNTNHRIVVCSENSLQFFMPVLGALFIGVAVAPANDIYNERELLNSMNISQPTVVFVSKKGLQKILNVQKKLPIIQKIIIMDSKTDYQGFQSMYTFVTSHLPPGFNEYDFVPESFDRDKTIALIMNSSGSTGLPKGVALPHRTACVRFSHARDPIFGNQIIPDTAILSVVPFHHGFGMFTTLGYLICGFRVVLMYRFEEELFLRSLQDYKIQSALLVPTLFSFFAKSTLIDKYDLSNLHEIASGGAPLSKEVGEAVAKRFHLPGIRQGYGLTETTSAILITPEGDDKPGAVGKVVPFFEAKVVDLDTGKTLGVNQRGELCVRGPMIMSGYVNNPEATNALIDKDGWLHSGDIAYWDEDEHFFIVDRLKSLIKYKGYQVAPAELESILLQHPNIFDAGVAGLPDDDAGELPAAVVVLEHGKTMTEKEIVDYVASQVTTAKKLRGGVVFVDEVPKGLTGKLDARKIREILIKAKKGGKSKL
smiles,measurement,setting,value
Nc1nc(NC2CC2)c2ncn([C@H]3C=C[C@@H](CO)C3)c2n1,outcome,[1],inactive
same,Potency,[2],inactive
same,Potency,[3],11.4 µM (active)
same,outcome,[4],inactive
same,Potency,[5],inactive
same,Potency,[6],inactive
same,outcome,[7],inactive
same,"activity, negative = inhibition",[8]; parasite line A,8.14%
same,"activity, negative = inhibition",[8]; parasite line B,1.25%
same,Potency,[9],inactive
same,Potency,[10],inactive
same,Potency,[11],inactive
same,Potency,[12],inactive
same,Potency,[13],inactive
same,Potency,[14],inactive
same,Potency,[15],inactive
same,Potency,[16],inactive
same,Potency,[17],inactive
same,Potency,[18],inactive
same,Potency,[19],inactive
same,Potency,[20],inactive
same,Potency,[21],inactive
same,Potency,[22],inactive
same,Potency,[23],inactive
same,Potency,[24],inactive
same,Potency,[25],inactive
same,Potency,[26],inactive
same,Potency,[27],inactive
same,Potency,[28],inactive
same,Potency,[29],inactive
same,Potency,[30],inactive
same,Potency,[31],inactive
same,Potency,[32],inactive
